The values that follow come from PubChem BioAssay (NCATS).

Records with an inconclusive call do not appear.

The nature of the first test: qHTS for identification of novel therapeutic agents for treatment of microphthalmiaassociated transcription factor (MiT) renal cell carcinoma (RCC) (AID 1963991). The note with it: TFE3-RCC viability, CellTiter-Glo, 48 h; measured here: UOK124 Z-AUC; stronger effect = lower value. The method, boiled down: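 Three TFE3-fusion RCC cell lines (UOK109, UOK124, UOK145), 500 cells/well, were exposed to the 1912-compound MIPE 4.0 library for 48 hours at 37 C. Viability was read by CellTiter-Glo luminescence, normalised to DMSO (100%) and empty wells (0%), with 11-concentration curve fits.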
A general note: qHTS replaces the single test concentration by a dilution series.
For the molecule `CC[C@H](C=C[C@@H](C)[C@H]1CC[C@H]2[C@@H]3CC=C4C[C@@H](O)CC[C@]4(C)[C@@H]3CC[C@]12C)C(C)C`, the z-score came to 0.915.

Molecule `COc1ccc(-c2ccc3ncc4c(c3c2)n(-c2ccc(N3CCNCC3)c(C(F)(F)F)c2)c(=O)n4C)cn1` came in with a z-score of -3.95.

Turning to `CC(NCCc1ccc(O)cc1)C(O)c1ccc(O)cc1` (configuration not stated), the z-score worked out at 0.96.

Take `Cc1ccc(C(=O)N(CCCN)[C@@H](c2oc3cc(Cl)ccc3c(=O)c2Cc2ccccc2)C(C)C)cc1`: the z-score was -1.71.

Consider `Cc1ccc(C(=O)N(CCCN)[C@@H](c2nc3cc(Cl)ccc3c(=O)n2Cc2ccccc2)C(C)C)cc1`, for which the z-score is -1.53.

The molecule `CCCCC[C@H](O)C=C[C@H]1[C@H](O)CC(=O)[C@H]1CC=CCCCC(=O)O` registered a z-score of 0.597.

Molecule `C=C1c2cccc(O)c2C(O)=C2C(=O)[C@@]3(O)C(O)=C(C(N)=O)C(=O)[C@@H](N(C)C)[C@@H]3[C@@H](O)[C@H]12` had a z-score of 0.336.

Take `O=C1NC(=O)C(c2cnc3ccccn23)=C1c1cn2c3c(cccc13)CN(C(=O)N1CCOCC1)CC2`: the z-score was -1.78.

With `Nc1ccc(-c2ccc3ncc4ccc(=O)n(-c5cccc(C(F)(F)F)c5)c4c3c2)cn1`, the z-score is -4.62.

`CCCCC(F)(F)[C@@]1(O)CC[C@H]2[C@H](CC(=O)[C@@H]2CCCCCCC(=O)O)O1` gave a z-score of 0.425.

`CCC(=O)N1CCN(c2ccc(-n3c(=O)ccc4cnc5ccc(-c6cnc7ccccc7c6)cc5c43)cc2C(F)(F)F)CC1` returned a z-score of -1.23.

As for `C[C@H]1COC2=C1C(=O)C(=O)c1c2ccc2c1CCCC2(C)C`, the z-score is -0.0946.

`CC(=O)OCC(=O)[C@@]1(O)CC[C@H]2[C@@H]3CCC4=CC(=O)C=C[C@]4(C)[C@@H]3[C@@H](O)C[C@@]21C`: the z-score turned out to be 0.317.

Regarding `Cc1cc2c(cc1C1(c3ccc(C(=O)O)cn3)CC1)C(C)(C)CCC2(C)C`, the z-score was -2.74.

`CN1CCN2c3ncccc3Cc3ccccc3C2C1` (configuration not stated) gave a z-score of 0.445.

`O=C(NCCCCN1CCOCC1)c1cc2ccccc2o1` gave a z-score of 0.64.

`CC(C)C[C@@H](N)[C@H](O)C(=O)N[C@H](C(=O)N[C@H](C(=O)N[C@@H](CC(=O)O)C(=O)O)C(C)C)C(C)C` had a z-score of 0.596.

With `C[C@]12C=CC(=O)C=C1CC[C@@H]1[C@@H]2[C@@H](O)C[C@@]2(C)[C@@H]1CC[C@]2(O)C(=O)CO`, the z-score worked out at 0.34.

The molecule `CS(=O)(=O)c1ccc(C2=C(c3ccccc3)C(=O)OC2)cc1` displayed a z-score of 0.766.

Take `CC1(C)OC2CC3C4CC(F)C5=CC(=O)C=CC5(C)C4C(O)CC3(C)[C@]2(C(=O)CO)O1` (some centres not stated): the z-score is 1.01.

With `Cc1nc2c([nH]1)CCN(C(=O)c1ccc(NC(=O)c3ccccc3-c3ccccc3)cc1)c1ccccc1-2`, the z-score amounted to 0.486.

`CN(C)CCN(C)C(=O)c1ccc(NC(=O)Nc2ccc(-c3nc(N4CCOCC4)c4ccn(CC(F)(F)F)c4n3)cc2)cc1`: the z-score is -3.06.

`CCC[C@H](Nc1nc(-c2ccc(NC(=O)NCC)c(OC)c2)ncc1C)c1cccnc1` returned a z-score of -3.81.

In turn, `O=C(O)c1nc(=O)[nH]c(=O)[nH]1` gave a z-score of 0.587.

`CCCCOCCOc1nc(-c2ccc(C(=O)O)c(F)c2)sc1C` yielded a z-score of 0.152.

Turning to `C=CC[N+]1([C@H]2C[C@H]3[C@@H]4CC[C@H]5C[C@H](O)[C@@H](N6CCOCC6)C[C@]5(C)[C@@H]4CC[C@]3(C)[C@H]2OC(C)=O)CCCC1`, the z-score was 0.675.

`NS(=O)(=O)c1cc(Cl)c(Cl)c(S(N)(=O)=O)c1` returned a z-score of 0.351.

Turning to `N#Cc1c(N(CC(=O)O)CC(=O)O)sc(C(=O)O)c1CC(=O)O`, the z-score was 0.354.

As for `Cc1cc(NC(=O)Nc2ccc(N(C)C)cc2)c2cc(F)cc(F)c2n1`, the z-score was 0.89.

`O=C(O)Cc1cccc(OCCCN(Cc2cccc(C(F)(F)F)c2Cl)CC(c2ccccc2)c2ccccc2)c1` returned a z-score of 0.0786.

`CN1C(=O)C[C@H](C(=O)N[C@@H](Cc2cnc[nH]2)C(=O)N2CCC[C@@H]2C(N)=O)NC1=O` showed a z-score of 0.308.

Staying with this test, now noted: TFE3-RCC viability, CellTiter-Glo, 48 h; measured here: UOK145 Z-AUC; stronger effect = lower value.
As to `CC[C@H](C=C[C@@H](C)[C@H]1CC[C@H]2[C@@H]3CC=C4C[C@@H](O)CC[C@]4(C)[C@@H]3CC[C@]12C)C(C)C`, the z-score worked out at 1.02.

In the case of `COc1ccc(-c2ccc3ncc4c(c3c2)n(-c2ccc(N3CCNCC3)c(C(F)(F)F)c2)c(=O)n4C)cn1`, the z-score was -3.85.

Consider `CC(NCCc1ccc(O)cc1)C(O)c1ccc(O)cc1` (configuration not stated), for which the z-score came to 2.38.

In turn, `Cc1ccc(C(=O)N(CCCN)[C@@H](c2oc3cc(Cl)ccc3c(=O)c2Cc2ccccc2)C(C)C)cc1` displayed a z-score of -2.

Consider `Cc1ccc(C(=O)N(CCCN)[C@@H](c2nc3cc(Cl)ccc3c(=O)n2Cc2ccccc2)C(C)C)cc1`, for which the z-score is -1.7.

With `CCCCC[C@H](O)C=C[C@H]1[C@H](O)CC(=O)[C@H]1CC=CCCCC(=O)O`, the z-score turned out to be 0.962.

As to `C=C1c2cccc(O)c2C(O)=C2C(=O)[C@@]3(O)C(O)=C(C(N)=O)C(=O)[C@@H](N(C)C)[C@@H]3[C@@H](O)[C@H]12`, the z-score stood at 0.104.

As to `O=C1NC(=O)C(c2cnc3ccccn23)=C1c1cn2c3c(cccc13)CN(C(=O)N1CCOCC1)CC2`, the z-score is -1.46.

Regarding `Nc1ccc(-c2ccc3ncc4ccc(=O)n(-c5cccc(C(F)(F)F)c5)c4c3c2)cn1`, the z-score was -4.33.

`CCCCC(F)(F)[C@@]1(O)CC[C@H]2[C@H](CC(=O)[C@@H]2CCCCCCC(=O)O)O1`: the z-score worked out at 0.602.

Molecule `CCC(=O)N1CCN(c2ccc(-n3c(=O)ccc4cnc5ccc(-c6cnc7ccccc7c6)cc5c43)cc2C(F)(F)F)CC1` returned a z-score of -1.82.

In turn, `C[C@H]1COC2=C1C(=O)C(=O)c1c2ccc2c1CCCC2(C)C` returned a z-score of -0.271.

In turn, `CC(=O)OCC(=O)[C@@]1(O)CC[C@H]2[C@@H]3CCC4=CC(=O)C=C[C@]4(C)[C@@H]3[C@@H](O)C[C@@]21C` had a z-score of -2.56.

The molecule `Cc1cc2c(cc1C1(c3ccc(C(=O)O)cn3)CC1)C(C)(C)CCC2(C)C` displayed a z-score of 0.66.

As for `CN1CCN2c3ncccc3Cc3ccccc3C2C1` (configuration not stated), the z-score worked out at 0.581.

`O=C(NCCCCN1CCOCC1)c1cc2ccccc2o1` showed a z-score of 0.273.

In the case of `CC(C)C[C@@H](N)[C@H](O)C(=O)N[C@H](C(=O)N[C@H](C(=O)N[C@@H](CC(=O)O)C(=O)O)C(C)C)C(C)C`, the z-score was -0.2.

The molecule `C[C@]12C=CC(=O)C=C1CC[C@@H]1[C@@H]2[C@@H](O)C[C@@]2(C)[C@@H]1CC[C@]2(O)C(=O)CO` gave a z-score of -1.47.

On to `CS(=O)(=O)c1ccc(C2=C(c3ccccc3)C(=O)OC2)cc1`, for which the z-score is 0.708.

As to `CC1(C)OC2CC3C4CC(F)C5=CC(=O)C=CC5(C)C4C(O)CC3(C)[C@]2(C(=O)CO)O1` (some centres not stated), the z-score was -1.73.

`Cc1nc2c([nH]1)CCN(C(=O)c1ccc(NC(=O)c3ccccc3-c3ccccc3)cc1)c1ccccc1-2` gave a z-score of 0.369.

In the case of `CN(C)CCN(C)C(=O)c1ccc(NC(=O)Nc2ccc(-c3nc(N4CCOCC4)c4ccn(CC(F)(F)F)c4n3)cc2)cc1`, the z-score is -1.67.

`CCC[C@H](Nc1nc(-c2ccc(NC(=O)NCC)c(OC)c2)ncc1C)c1cccnc1` gave a z-score of -2.31.

`O=C(O)c1nc(=O)[nH]c(=O)[nH]1` displayed a z-score of 1.2.

Take `CCCCOCCOc1nc(-c2ccc(C(=O)O)c(F)c2)sc1C`: the z-score is 0.316.

Molecule `C=CC[N+]1([C@H]2C[C@H]3[C@@H]4CC[C@H]5C[C@H](O)[C@@H](N6CCOCC6)C[C@]5(C)[C@@H]4CC[C@]3(C)[C@H]2OC(C)=O)CCCC1` had a z-score of 0.368.

`NS(=O)(=O)c1cc(Cl)c(Cl)c(S(N)(=O)=O)c1`: the z-score turned out to be 1.23.

The molecule `N#Cc1c(N(CC(=O)O)CC(=O)O)sc(C(=O)O)c1CC(=O)O` displayed a z-score of 0.00458.

In the case of `Cc1cc(NC(=O)Nc2ccc(N(C)C)cc2)c2cc(F)cc(F)c2n1`, the z-score was determined as 1.08.

Molecule `O=C(O)Cc1cccc(OCCCN(Cc2cccc(C(F)(F)F)c2Cl)CC(c2ccccc2)c2ccccc2)c1` returned a z-score of 0.416.

In the case of `CN1C(=O)C[C@H](C(=O)N[C@@H](Cc2cnc[nH]2)C(=O)N2CCC[C@@H]2C(N)=O)NC1=O`, the z-score was found to be 0.628.
